Experimental data taken from PubChem BioAssay (NCI).
About 79,000 compounds went through this panel and 15% of them were active in at least one assay; those are over-represented in the sample as a whole. Calls of active or inactive are those of the source. No stated cut-off is given here; in the data, active means growth inhibition above about 70%; inactive means the rest.

Legend:
[1] = NCI Yeast Anticancer Drug Screen. Data for the wt1 strain (AID 149);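 further: 0% = growth of vehicle-treated wt1 cultures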; conditions: S. cerevisiae wt1 strain (SPY 50644) growth inhibition, stronger effect = higher value
In short: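 Compounds are added to wt1 yeast cultures. Growth is then measured. Inhibition is expressed relative to vehicle-treated controls.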

[2] = NCI Yeast Anticancer Drug Screen. Data for the rad50EPP+ strain (AID 151);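 further: 0% = growth of vehicle-treated control cultures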; conditions: S. cerevisiae rad50 mutant strain, stronger effect = higher value
In short: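 Exposing the rad50EPP+ strain to each compound, growth was compared with vehicle-only cultures to give inhibition.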

[3] = NCI Yeast Anticancer Drug Screen. Data for the mgt1 strain (AID 153); conditions: S. cerevisiae mgt1 mutant growth inhibition, stronger effect = higher value
In short: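 Genetically defined yeast (mgt1) treated with compound; inhibition of growth expressed against vehicle-treated controls.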

[4] = NCI Yeast Anticancer Drug Screen. Data for the rad50 strain (AID 155);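 further: 0% = growth of vehicle-only cultures of the same strain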; conditions: S. cerevisiae rad50 strain growth inhibition, stronger effect = higher value
In short: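 Inhibition values express reduced yeast growth in compound-treated cultures relative to vehicle-treated controls.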

[5] = NCI Yeast Anticancer Drug Screen. Data for the mec2-1 strain (AID 157); conditions: S. cerevisiae mec2-1 strain, stronger effect = higher value
In short: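 Readout is yeast growth inhibition, normalised to vehicle-treated controls, in the mec2-1 strain exposed to compound.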

[6] = NCI Yeast Anticancer Drug Screen. Data for the rad14 strain (AID 159);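 further: 0% = growth of vehicle-treated control cultures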; conditions: S. cerevisiae rad14 strain growth inhibition, stronger effect = higher value
In short: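 A mutant yeast strain defective in DNA damage repair is treated with compound; inhibition of its growth is scored against untreated, vehicle-exposed cultures.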

[7] = NCI Yeast Anticancer Drug Screen. Data for the sgs1 mgt1 strain (AID 161);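 further: 0% = growth of cultures given vehicle only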; conditions: S. cerevisiae sgs1 mgt1 strain, stronger effect = higher value
In short: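 Growth of a repair-deficient yeast mutant was monitored after compound treatment and expressed as inhibition relative to vehicle-treated cultures.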

[8] = NCI Yeast Anticancer Drug Screen. Data for the cln2 rad14 strain (AID 165);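 further: 0% = growth equal to vehicle treated cultures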; conditions: S. cerevisiae cln2 rad14 strain, stronger effect = higher value
In short: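 Relative to vehicle controls, growth inhibition of compound-treated cln2 rad14 yeast was recorded.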

[9] = NCI Yeast Anticancer Drug Screen. Data for the bub3 strain (AID 167); conditions: S. cerevisiae bub3 mutant strain, stronger effect = higher value
In short: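 Steps: expose the mutant yeast strain to compound; grow alongside vehicle-treated cultures; measure growth; express inhibition against the vehicle cultures.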

[10] = NCI Yeast Anticancer Drug Screen. Data for the mlh1 strain (AID 171);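 further: 0% = growth of vehicle-treated control cultures of the same strain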; conditions: S. cerevisiae mlh1 strain growth inhibition, stronger effect = higher value
In short: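 Steps: expose the defined-mutant yeast strain to compound; expose a parallel culture to vehicle; measure growth; express compound effect as inhibition relative to the vehicle culture.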

[11] = NCI Yeast Anticancer Drug Screen. Data for the sgs1 strain (AID 173);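 further: 0% = growth of vehicle-only control cultures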; conditions: S. cerevisiae sgs1 mutant, stronger effect = higher value
In short: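 Treat defined-mutant yeast with compound; measure growth; calculate inhibition relative to vehicle-treated cells.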

[12] = NCI Yeast Anticancer Drug Screen. Data for the mlh1 rad18 strain (AID 175); conditions: S. cerevisiae mlh1 rad18 strain growth inhibition, stronger effect = higher value
In short: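 Test agents were incubated with a yeast strain of defined genotype (DNA damage repair defect). Inhibition of growth was derived by comparison with vehicle-exposed cultures.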

[13] = NCI Yeast Anticancer Drug Screen. Data for the rad18 strain (AID 177); conditions: S. cerevisiae rad18 mutant growth inhibition, stronger effect = higher value
In short: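 A genetically defined yeast mutant impaired in DNA damage repair was treated with test compounds, then its growth was measured against cultures receiving vehicle alone.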

[14] = NCI Yeast Anticancer Drug Screen. Data for the rad52 strain (AID 147);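 further: 0% = growth of vehicle-treated control cultures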; conditions: S. cerevisiae rad52 mutant growth inhibition, stronger effect = higher value
In short: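 Screen used a yeast mutant impaired in DNA repair. After compound exposure, growth was measured. Values reflect inhibition compared with vehicle-treated cells.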

[15] = NCI Yeast Anticancer Drug Screen. Data for the CLN2oe strain (AID 163);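 further: 0% = growth of vehicle-only control cultures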; conditions: S. cerevisiae CLN2oe strain, stronger effect = higher value
In short: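 Values reflect how much compound exposure reduced yeast growth, referenced to vehicle-exposed cells. Assay organism is a strain with a defined genetic change affecting cell-cycle control.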

[16] = NCI Yeast Anticancer Drug Screen. Data for the wt2 strain (AID 169);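 further: 0% = growth of vehicle-treated yeast cultures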; conditions: S. cerevisiae wt2 strain growth inhibition, stronger effect = higher value
In short: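 Values express reduction in yeast growth under compound treatment, referenced to vehicle-treated cells.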

[17] = at 5.0 µM (retest, dose inferred, filed as 0.5)
[18] = at 50.0 µM (retest, dose inferred, filed as 5.0)

Measured: growth inhibition

O=C1C(Nc2ccccc2)=C(Oc2ccccc2)C(=O)c2ccccc21
active: [9]; at 50.0 µM 82.5% | [9]; at 100.0 µM 70%
inactive: [1]; at 1.2 µM 3% | [1]; at 3.7 µM -10% | [1]; at 11.0 µM 7% | [1]; at 33.0 µM -4% | [1]; at 100.0 µM 14% | [2]; at 1.2 µM 5% | [2]; at 3.7 µM 20% | [2]; at 11.0 µM 28% | [2]; at 33.0 µM 58% | [2]; at 100.0 µM 60% | [3]; at 1.2 µM 5% | [3]; at 3.7 µM -2% | [3]; at 11.0 µM 2% | [3]; at 33.0 µM 1% | [3]; at 100.0 µM -1% | [4]; at 1.2 µM -6% | [4]; at 3.7 µM -11% | [4]; [17] -1% | [4]; at 11.0 µM -5% | [4]; at 33.0 µM 27% | [4]; [18] 26% | [4]; at 50.0 µM 23.7% | [4]; at 100.0 µM 38% | [5]; at 1.2 µM 2% | [5]; at 3.7 µM 1% | [5]; [17] 3% | [5]; at 11.0 µM 6% | [5]; at 33.0 µM 3% | [5]; [18] 20% | [5]; at 50.0 µM 24.4% | [5]; at 100.0 µM 2% | [6]; at 1.2 µM 13% | [6]; at 3.7 µM 0% | [6]; at 11.0 µM 4% | [6]; at 33.0 µM 9% | [6]; at 100.0 µM -15% | [7]; [17] -2% | [7]; [18] 17% | [7]; at 50.0 µM 16.4% | [8]; [17] -7% | [8]; [18] 1% | [8]; at 50.0 µM 5.25% | [9]; at 1.2 µM 3% | [9]; at 3.7 µM 9% | [9]; [17] 16% | [9]; at 11.0 µM 23% | [9]; at 33.0 µM 55% | [9]; [18] 59% | [10]; at 1.2 µM -5% | [10]; at 3.7 µM 0% | [10]; at 11.0 µM 1% | [10]; at 33.0 µM 0% | [10]; at 100.0 µM 0% | [11]; at 1.2 µM -7% | [11]; at 3.7 µM -2% | [11]; at 11.0 µM 3% | [11]; at 33.0 µM 15% | [11]; at 100.0 µM 16% | [12]; [17] -3% | [12]; [18] 30% | [12]; at 50.0 µM 58.8% | [13]; at 1.2 µM -4% | [13]; at 3.7 µM 4% | [13]; at 11.0 µM 4% | [13]; at 33.0 µM 14% | [13]; at 100.0 µM 1%

COc1ccccc1C(=O)OCC1CCCN2CCCCC12 (stereo unspecified)
active: [14]; at 33.0 µM 76% | [14]; at 100.0 µM 97% | [2]; at 11.0 µM 80% | [2]; at 33.0 µM 97% | [2]; at 100.0 µM 98% | [3]; at 11.0 µM 73% | [3]; at 33.0 µM 91% | [3]; at 100.0 µM 98% | [4]; at 33.0 µM 97% | [4]; [18] 99% | [4]; at 50.0 µM 90.7% | [4]; at 100.0 µM 97% | [5]; [18] 99% | [5]; at 50.0 µM 93% | [5]; at 100.0 µM 98% | [6]; at 11.0 µM 77% | [6]; at 33.0 µM 98% | [6]; at 100.0 µM 99% | [7]; at 50.0 µM 91.6% | [15]; at 100.0 µM 95% | [8]; at 50.0 µM 90.9% | [9]; at 33.0 µM 97% | [9]; [18] 91% | [9]; at 50.0 µM 90.8% | [9]; at 100.0 µM 97% | [16]; at 11.0 µM 94% | [16]; at 33.0 µM 96% | [16]; at 100.0 µM 98% | [11]; at 100.0 µM 98% | [12]; [18] 99% | [12]; at 50.0 µM 90.3% | [13]; at 33.0 µM 95% | [13]; at 100.0 µM 97%
inactive: [14]; at 1.2 µM 22% | [14]; at 3.7 µM 8% | [14]; at 11.0 µM 57% | [2]; at 1.2 µM 4% | [2]; at 3.7 µM -3% | [3]; at 1.2 µM 23% | [3]; at 3.7 µM 15% | [4]; at 1.2 µM 8% | [4]; at 3.7 µM 8% | [4]; [17] 21% | [4]; at 11.0 µM 68% | [5]; at 1.2 µM 0% | [5]; at 3.7 µM -6% | [5]; [17] 53% | [5]; at 11.0 µM 0% | [5]; at 33.0 µM 56% | [6]; at 1.2 µM 10% | [6]; at 3.7 µM 17% | [7]; [17] -17% | [7]; [18] 40% | [15]; at 1.2 µM 8% | [15]; at 3.7 µM -1% | [15]; at 11.0 µM -12% | [15]; at 33.0 µM 63% | [8]; [17] -9% | [8]; [18] 8% | [9]; at 1.2 µM -9% | [9]; at 3.7 µM -20% | [9]; [17] 7% | [9]; at 11.0 µM 31% | [16]; at 1.2 µM -18% | [16]; at 3.7 µM -5% | [11]; at 1.2 µM 10% | [11]; at 3.7 µM -15% | [11]; at 11.0 µM 62% | [11]; at 33.0 µM 63% | [12]; [17] 60% | [13]; at 1.2 µM -5% | [13]; at 3.7 µM -21% | [13]; at 11.0 µM 35%

Cc1cc(I)ccc1N
inactive: [14]; at 1.2 µM 24% | [14]; at 3.7 µM 4% | [14]; at 11.0 µM 24% | [2]; at 1.2 µM -24% | [2]; at 3.7 µM -11% | [2]; at 11.0 µM -8% | [2]; at 33.0 µM 20% | [4]; at 1.2 µM -31% | [4]; at 3.7 µM -13% | [4]; [17] 50% | [4]; at 11.0 µM -13% | [5]; at 1.2 µM -3% | [5]; at 3.7 µM 4% | [5]; [17] 51% | [5]; at 11.0 µM -2% | [6]; at 1.2 µM 1% | [6]; at 3.7 µM -15% | [6]; at 11.0 µM -1%
active: [14]; at 33.0 µM 92% | [14]; at 100.0 µM 87% | [2]; at 100.0 µM 74% | [4]; at 33.0 µM 91% | [4]; [18] 79% | [4]; at 50.0 µM 85.6% | [4]; at 100.0 µM 93% | [5]; at 33.0 µM 87% | [5]; [18] 87% | [5]; at 50.0 µM 88.2% | [5]; at 100.0 µM 92% | [6]; at 33.0 µM 93%
